Results taken from PubChem BioAssay AID1508600 (Functional Genomics Laboratory (NCATS/FGL), 2020).
The campaign covered roughly 53,000 sequences. About 3,700 (7%) were called active.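 How the source made its calls: active means gene knockdowns whose robust z-score for IL-1 alpha signal is at least 2 or at most -2, so actives lie on both sides; inactive means the rest.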 Many of the other results were omitted from the sample, so actives are more common in it than they were.

Experiment: Components of the Cytosolic LPS Sensing Pathway: Gene Identification via Genome-wide siRNA Screen;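 further: robust z of the log signal after scaling to non-targeting control siRNA wells of the plate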
Conditions: RAW264.7 macrophages, IL-1a HTRF, actives lie on both sides, screened at 100 nM (by protocol), cells primed 5 h with Pam3CSK4 first
Procedure, shortened: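 Using IL-1a HTRF as read-out, the screen measured release from RAW264.7 cells after 48h siRNA knockdown (100 nM), 5 h Pam3CSK4 priming and 24 h cytosolic LipidA. Values were expressed relative to negative-control wells as robust z-scores.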

z-score, inactive:
GGCAUUUACCAAGUUCCUGTT against Olfr522 -1.26, GGCCAUUUAUCCAUGGUUGTT against Zdhhc17 0.954, GGAAGGAGAGACCAUUGAGTT against Nudt1 -1.48, CCUCUGUUAUGGUAAUUCUTT against Olfr1323 -0.371, GUACGGCAACAUGACCCAGTT against Cd74 0.385, CCUUCAUUCUCAUUGGCAUTT against Olfr591 -0.163, GAAAAAAUCUAUCUACCCUTT against Hoxb4 -0.219, CCAAUAACUCUAAAUAGGCTT against Trhr 0.308, UAAAUACUUACCAGCUGGATT against Olfr1306 1.06, GCUCCUAUGCAAACAUUGCTT against Olfr1390 0.489, CGAGGAGUUGGAUUUCAGGTT against Dnmbp -0.713, GGGAUAGGGUUCAAUUAGGTT against Bcl2l13 0.231, CCUUAUGGAUUUAGCAUCATT against Lamb3 0.917, CCAGUUGUCUAGACCUGCATT against Ptbp1 -0.301, GGAGAAAGGUGCUUCCGAUTT against Mrpl19 0.47, GCAUUCAGACCAUGACACUTT against Trim30d 0.914, CCCUCUUAGGAGCUAGUGATT against Atp2b4 -1.85, GGUACGAGUGAUCGUACUUTT against 5330438I03Rik 0.54, GGAUGACCUUGAAAGCAGUTT against Usp29 -0.677, CCUGAAUUCAGUCUGUUUUTT against Depdc1b -0.931, CGAGGAGAAUUUGUAAUGATT against Etfrf1 -0.554, GGAAAAUGGAGAACUAAAGTT against Uxs1 1.88, CCAAAAAGAUUUGGAUCUCTT against Nr2f6 0.142, CGGUUAGAUGAGCUUGAGATT against Smad2 -0.725, CGUAGCCGAGAAGACCCUATT against Shh 0.0734, GGGCAAAUUAGAGACCAAGTT against Nwd2 0.692, CGAAAUUUAACUUGAACAGTT against Toporsl 0.659, GGAGUUAUUAACUGAAGAGTT against Cyp2c55 0.0702, CGCAUAAUGGAUGAGAGGATT against Mef2a 0.871, GGUCUCUUCAUGAUGGAUGTT against Akt1s1 0.731, GGAACUAACGGAAUUACUGTT against Arl3 0.951, GCACUAAGUCCCAUGUGUCTT against Trim11 -1.01, GGCAAUUUGGAUACCAGGATT against Zfp24 -0.563, GGUCAUUAUUGUCAUCUACTT against Tmem9 -0.323, GCUCUAUGGAGACCUAAAGTT against Sdha -0.378, CCCGUUCAAGCAAUUACAUTT against G2e3 -1.05, GCUCUGUGAGCGAAAGUUCTT against Synpo2 1.72, GGAUAUUCAUGUUUCAUUGTT against Vipr2 0.836, GGUGACACAGUACAAGAAGTT against Rpl36a 0.318, GGAAAACUCAAAGUGCUGATT against Paqr7 0.512, CCGAGUUUGGGAAUAACUUTT against Cacna1a 1.45, GCUUUCUUAGCAUUAAAUCTT against Zkscan3 -0.274, GGAUCCUGAAAUCAAAACUTT against Mbl1 -0.316, GGAUUGGUUCAUGACCUGATT against Trim52 -0.814, GCUAUUAAGUUUACCCUAGTT against A730089K16Rik -1.31, GGACUUUAGUGACAGCUAUTT against Fam243 -0.233, GCCUCUAUCUGUACUCUGGTT against Pdk2 -0.944, AUGGUGCUGUUUUAUUUGUTT against Olfr671 -0.807, CCUGAAAUCCUGUAGCUACTT against Pgap3 1.35, GGGCUUAUUCUCAGUUCUGTT against Slc17a1 -0.395, GCAUGCUGAGGGACACAGUTT against 1810055G02Rik -1.6, GAGGGCUCUACAGUUUUUATT against Atp5g3 0.952, GGCUGGUGAAAGUCAAGGUTT against Arid4a 0.503, GCAUAAGCGAAGAAGAAGUTT against Clk2 0.0795, CGCUCAUUUAGACAUAGAGTT against Ass1 0.686, GGACCAGUUACUUUAACAUTT against Pkdrej 0.555, CCCAGAUGAACAAAUGACCTT against Tceanc 0.582, GGGAGAAUGUUUUUCUUACTT against Vsig8 -0.956, GGAUAAUGGUUUAAAACUCTT against Bmt2 -1.34, CGGCUCGUUGAAGAACAAATT against Afap1 -1.32, GCUUAGCUGUUAUGUUUUUTT against Atp6ap1 1.81, GGCACGAUUUGCUUAUUUUTT against Usf2 0.0682, GGAGGUGACCUGUAAUCCCTT against Msmb 0.0151, GGCAAAAAGAUAGGAGCUGTT against Txn1 0.57, CUUAGUGCUCUGGGAGCAGTT against Ms4a5 0.487, GGUCUACCUAAAACUGGAGTT against Cbln4 0.337, GGACAGGAUGAGUUUGACATT against Rhou -1.52, GCAUAAAAAACGAAUAGAGTT against Smc1b -0.432, GGAUGAAGAACUCAGAGUGTT against Slc66a2 -1.24, GGUGGACUUCAUGUAGAUUTT against Eif3m -1.07, GCCGAGAUGGUCAUAAGCUTT against Rbbp5 1.99, GCUUCUGUAAAUCCCAUAUTT against Olfr26 -0.0814, GGAUUCUCACCAAAUACUUTT against Oprd1 0.305, CCUCAUGCUAGCCUCAUGATT against Actg1 -0.214, CCAAAGAGCGCAUGGCUCATT against Epn2 -0.782, AACUCCCUCCCUGUUGUAGTT against A4galt -0.361, GGAUGAUGACGACAUUGAUTT against Eef1b2 0.292, GGAAAUUCUGGCAUAAAUUTT against Cd86 -0.732, GGCCCUAAUAGCAACAGGATT against Ubqln2 -1.31, GGCUGUCUUUGUUCCAGUATT against Tnfrsf10b 0.218, GGAUAGGUUUCUGUAUUUATT against Znrf1 0.621, GGGUUUAGCUCACUGAGUATT against Tm4sf5 -1.53, GGUGUUAAGUCACAAAAUGTT against Meis2 1.59, GGUUACGUGUUUGUAUCUATT against Higd1a -0.395, GGAAGUCGAGUUGAAAUCGTT against Rida 0.755, GGUGCCAUCCCAAACUUUATT against Frat2 0.788

z-score, active:
CCUUAAUCGCAUCAAAUUATT against Slc1a3 2.35, GGUCAUUGUCAAAGUCAAGTT against Nutm1 2.4, GGAAGCAUGCAAUGAUAUUTT against 4933431E20Rik -2.31, GGGACAAUGAAUGUGAUCUTT against Adam39 -2.81, GGCUUACAAAAAGUACAUCTT against Tpt1 4.36, GGGCAGGGACAUUAGUCAUTT against Zfp106 2.88, CGUCCAGUAUACGCUGGUUTT against Cdc45 5.41, GCUUCUGCUUGUUCGCUAGTT against Usp17ld 2.7, GCCACUUCACAGCAAGCUATT against Cdk2ap1 3.27, GGAGGUGGUACAAUACACCTT against Gsg1 2.86, GGACUGGUUCUUCAGUACCTT against Cradd 2.21, CGCAGCUUUCUAUACUGGCTT against Ngf 2.41, GGAAAUUGUCAGGUCCUACTT against Rad50 2.94, GGCUCCAAGGGAUUUGGUUTT against Rbfox1 2.77, GGUGUGGAACGACAAACAGTT against Pla2g4f -2.8, GGUAUAAAGAACUCUGUCATT against Cep78 -2.49, GGAUUGCUUUUGAGCAACATT against Ccdc125 -2.05, GGAAUGUACCAGAAAUACUTT against 4921504E06Rik 3.01, GGUGCAGCACUUCAAAGUGTT against Grap 2.41, GGUUGUGACAAUGUGAUCCTT against Coro1a -2.22, GAAACUUUGAGUCCUCCAGTT against Dop1b 3.22
